In PubChem BioAssay (NCATS):
Results filed as inconclusive are left out. Entries that show only a call come without a potency. Activity calls are given as the source filed them. Unless noted, calls come from the whole dose curve; as a rule, active = well fitted curve in the direction sought with a large enough effect; inconclusive = small, poorly fitted or top-dose-only effect, or another doubt; inactive = no such curve, though single readings can be large; an effect the other way counts as inactive or inconclusive.

How the values were obtained:
[1] = Validation screen for small molecules that induce genotoxicity in human embryonic kidney (HEK293T) cells expressing luciferase-tagged ELG1 (AID 493106)
Method in brief: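 qHTS format; 2,000 HEK293T ELG1-luc cells/well; 23 nL compound via pin tool; 16 hr, 37 °C/5% CO2; ONE-Glo, 30 min RT; luminescence read.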

[2] = biological target: ATPase family AAA domain-containing protein 5 (Homo sapiens) (UniProt Q96QE3); assay: Validation screen for small molecules that inhibit ELG1-dependent DNA repair in human embryonic kidney (HEK293T) cells expressing luciferase-tagged ELG1 (AID 493107); note: nearly all actives have a fitted effect of over 70% in size; note: potency is the fitted concentration of half-maximal effect
Method in brief: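 ELG1-luciferase HEK293T reporter; 5-fluorouridine + compound/DMSO, 16 hr, 37 °C, 5% CO2; ONE-Glo 30 min RT; luminescence read, qHTS format.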

[3] = biological target: Thyrotropin-releasing hormone receptor (Homo sapiens) (UniProt P34981); assay: qHTS for Small Molecule Agonists and Allosteric Enhancers of Human TRH Receptor: Validation Screen for Agonists (AID 493127;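 active = calcium activation more than 3 SD above the typical response in the agonist read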;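 note: intracellular calcium rise by fluo-8 fluorescence before TRH EC20 addition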); conditions: TRH receptor agonist cell assay; at 2 µM; stronger effect = higher value
Method in brief: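 Read-out: intracellular calcium release measured kinetically by FDSS (fluo-8, ex 480/em 530 nm), 1 reading/s after a 10-cycle baseline. TRHR cells, 2000/well, cultured 18 h at 33.5C, dye-loaded at room temp. Compound-evoked positive calcium signal flags agonists.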

[4] = qHTS for Inhibitors of Cell Surface uPA Generation: Validation Assay (AID 493164);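 note: RAW 264.7 macrophage cells exposed to compound for 18 h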
Method in brief: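 Compounds are titrated over seven points (2.45 nM–38.3 uM final) onto pre-plated RAW 264.7 cells and incubated for 18 h. Retained intracellular ATP, measured with ATP-Lite, indicates blocked lethal factor entry.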

[5] = biological target: Galactokinase (Homo sapiens) (UniProt P51570); assay: qHTS Validation Assay for Inhibitors of Human Galactokinase (GALK) (AID 493189)
Method in brief: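 5 nM GALK / 100 uM galactose / 35 uM ATP, 20 mM HEPES pH8.0, 5 mM MgCl2, 60 mM NaCl, 1 mM DTT, 0.01% BSA (final). RT 1 h; Kinase-Glo Plus luminescence.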

[6] = Validation screen for small molecules that induce DNA re-replication in SW480 colon adenocarcinoma cells (AID 504364)
Method in brief: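 Read-out: total Hoechst intensity of nuclei by fluorescence scanning imager; hits raise the fraction of nuclei with elevated DNA content. Cells received compound for 48 hr at 37 C before a 40 min stain.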

[7] = biological target: Phosphoglycerate kinase, glycosomal (Trypanosoma brucei brucei) (UniProt P07378); assay: qHTS Validation Assay to Find Inhibitors of Phosphoglycerate Kinase (AID 504547)
Method in brief: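 Compounds are pinned into the substrate/PGK mixture, and GAPDH (100nM final) is added to start the reaction by producing 1,3-BPG. After 60 minutes at room temperature, Kinase-Glo Plus is added and luminescence is measured 10 minutes later.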

[8] = biological target: phosphoglycerate mutase (Leishmania major) (UniProt Q4Q090); assay: qHTS Validation Assay to Find Inhibitors of Phosphoglycerate Mutase (AID 504548);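 note: end-point luminescence from Kinase-GloPlus after the PGAM reaction; series mostly up to about 58 µM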
Method in brief: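 Inhibition of L. major PGAM was assessed by Kinase-GloPlus luminescence following a 45-minute room-temperature reaction with enzyme at 1.25nM final.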

[9] = biological target: Ubiquitin carboxyl-terminal hydrolase 1 (Homo sapiens) (UniProt O94782); assay: Inhibitors of USP1/UAF1: Pilot qHTS (AID 504865);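 note: rhodamine fluorescence freed from ubiquitin-rhodamine substrate followed over time; top concentration of the series differs between compounds; nearly all actives have a fitted effect of over 35% in size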
Method in brief: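 In 50mM HEPES pH 7.8 containing 0.5mM EDTA, 1mM TCEP, 0.1 mg/ml BSA and 0.01% Tween-20, 1nM USP1/UAF1 is exposed to compound for 15 min, then Ub-Rho (150nM final) is added and fluorescence is read over time.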

[10] = qHTS for Inhibitors of ATXN expression: Validation of Cytotoxic Assay (AID 588349); note: potency is the fitted concentration of half-maximal effect
Method in brief: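 Cytotoxicity counter-screen: HEK293 cells exposed to compound titrations, 72 hr, 37 degrees C. Read-out is intracellular ATP (CellTiter Glo luminescence) as a viability measure.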

[11] = qHTS for Inhibitors of ATXN expression: Validation (AID 588378); note: nearly all actives have a fitted effect of over 75% in size; note: potency is the fitted concentration of half-maximal effect
Method in brief: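 Compounds were pinned onto attached HEK293 cells carrying an ATXN2-firefly luciferase construct and incubated 24 hrs at 37 degrees C. Each well then received a fluorescent viability reagent followed by luciferase substrate for end-point luminescence.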

[12] = Nrf2 qHTS screen for inhibitors: Validation (AID 493153; active = well fitted inhibition curve with a large enough effect in the main read-out, with a control signal flat, not every such curve was filed as active); conditions: Potency: luciferase luminescence; viability change: measured here: cytotoxicity max response
Method in brief: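 Concentration-response test in A549 ARE_Fluc reporter cells (5% FBS OPTI-MEM), compound exposure 18-24 h at 37°C, 5% CO2. Cell viability measured first by CellTiter-Fluor fluorescence; ARE-driven luciferase luminescence then measured as Nrf2 activity.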

[13] = biological target: Peptidyl-prolyl cis-trans isomerase NIMA-interacting 1 (Homo sapiens) (UniProt Q13526); assay: qHTS Validation Assay to Find Inhibitors of Pin1 (AID 504536; active = well fitted inhibition curve with a large enough effect in the polarisation, with a control signal flat, not every such curve was filed as active; the % refers to the polarisation)
Method in brief: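 Fluorescence polarization competition: compounds (titration) displace HiFluor-488-labeled Pin1-1b peptide from Pin1 (0.3 uM final) in pH 7.5 HEPES buffer with DTT, 10 min at room temperature; %Activity normalized to no-enzyme wells, curves fitted.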

[14] = biological target: Estrogen receptor (Homo sapiens) (UniProt P03372); assay: qHTS assay for small molecule agonists of estrogen receptor alpha signaling (AID 588514; calls by dose curve; note: nearly all actives have a fitted effect of over 70% in size; note: potency is the fitted concentration of half-maximal effect)
Method in brief: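 Read-out: CCF4 fluorescence from a beta-lactamase reporter in ER-alpha-UAS-bla HEK 293 cells after 18 hrs of compound exposure at 37 C. Normalized to 20 nM 17-beta-estradiol (100%) and DMSO (0%).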

[15] = biological target: DNA dC->dU-editing enzyme APOBEC-3G (Homo sapiens) (UniProt Q9HC16); assay: qHTS for inhibitors of Vif-A3G interactions: Validation (AID 588379)
Method in brief: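 Yellow fluorescence (Ex 488, Em 500-530) of Vif-coexpressing HeLa A3G-eYFP cells, scanned by Acumen cytometer, reports blocked A3G degradation. Cells plated at 700/well overnight at 37 deg C before compound addition, then a further overnight compound incubation at 37 deg C.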

[16] = biological target: Estrogen receptor (Homo sapiens) (UniProt P03372); assay: qHTS assay for small molecule antagonists of estrogen receptor alpha signaling (AID 588513; active = well fitted curve in the direction sought with a large enough effect in the signal ratio, with a control signal flat, not every such curve was filed as active; the % refers to the signal ratio)
Method in brief: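 Fluorescence from CCF4 substrate after 2 h at room temperature gave reporter activity; cells had been exposed to compound and 0.5nM 17-beta-estradiol for 18 h at 37 C. Hill-equation fitting yielded IC50 and maximal response.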

[17] = biological target: Androgen receptor (Homo sapiens) (UniProt P10275); assay: qHTS assay for small molecule agonists of androgen receptor signaling (AID 588515; active = well fitted curve in the direction sought with a large enough effect in the signal ratio, with a control signal flat; the % refers to the signal ratio; note: potency is the fitted concentration of half-maximal effect); conditions: AR-UAS-bla HEK293, beta-lactamase ratio, agonist 16 h; activation: stronger effect = higher value
Method in brief: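 Stimulation of an AR-responsive β-lactamase reporter in GripTite HEK293 cells was measured after 16 h compound exposure at 37 °C, via CCF4 fluorescence after 2 h RT. EC50 from Hill fits, normalized to R1881 at 30 nM.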

Chain of Galactokinase (Homo sapiens) (P51570 whole entry, looked up): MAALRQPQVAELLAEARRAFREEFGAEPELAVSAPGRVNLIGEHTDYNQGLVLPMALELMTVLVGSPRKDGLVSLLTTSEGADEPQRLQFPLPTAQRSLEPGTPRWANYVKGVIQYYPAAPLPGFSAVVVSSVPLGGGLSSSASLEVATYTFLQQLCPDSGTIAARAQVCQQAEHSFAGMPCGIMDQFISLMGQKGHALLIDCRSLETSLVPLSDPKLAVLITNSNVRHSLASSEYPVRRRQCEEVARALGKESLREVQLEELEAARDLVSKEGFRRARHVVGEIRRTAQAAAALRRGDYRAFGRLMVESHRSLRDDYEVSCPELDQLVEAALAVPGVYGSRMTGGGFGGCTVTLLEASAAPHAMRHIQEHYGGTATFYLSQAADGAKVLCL
Chain of Thyrotropin-releasing hormone receptor (Homo sapiens) (P34981 whole entry, looked up): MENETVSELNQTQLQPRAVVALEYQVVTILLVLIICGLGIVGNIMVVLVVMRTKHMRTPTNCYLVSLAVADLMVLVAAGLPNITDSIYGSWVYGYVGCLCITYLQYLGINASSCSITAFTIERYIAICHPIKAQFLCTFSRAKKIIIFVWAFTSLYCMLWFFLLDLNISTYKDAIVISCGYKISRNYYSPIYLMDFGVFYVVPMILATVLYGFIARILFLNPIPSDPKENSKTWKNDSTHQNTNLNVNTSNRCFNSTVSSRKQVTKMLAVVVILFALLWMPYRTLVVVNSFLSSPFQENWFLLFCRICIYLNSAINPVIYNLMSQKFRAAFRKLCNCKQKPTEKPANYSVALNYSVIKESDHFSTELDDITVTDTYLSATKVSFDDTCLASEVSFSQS
Chain of phosphoglycerate mutase (Leishmania major) (Q4Q090 1-553): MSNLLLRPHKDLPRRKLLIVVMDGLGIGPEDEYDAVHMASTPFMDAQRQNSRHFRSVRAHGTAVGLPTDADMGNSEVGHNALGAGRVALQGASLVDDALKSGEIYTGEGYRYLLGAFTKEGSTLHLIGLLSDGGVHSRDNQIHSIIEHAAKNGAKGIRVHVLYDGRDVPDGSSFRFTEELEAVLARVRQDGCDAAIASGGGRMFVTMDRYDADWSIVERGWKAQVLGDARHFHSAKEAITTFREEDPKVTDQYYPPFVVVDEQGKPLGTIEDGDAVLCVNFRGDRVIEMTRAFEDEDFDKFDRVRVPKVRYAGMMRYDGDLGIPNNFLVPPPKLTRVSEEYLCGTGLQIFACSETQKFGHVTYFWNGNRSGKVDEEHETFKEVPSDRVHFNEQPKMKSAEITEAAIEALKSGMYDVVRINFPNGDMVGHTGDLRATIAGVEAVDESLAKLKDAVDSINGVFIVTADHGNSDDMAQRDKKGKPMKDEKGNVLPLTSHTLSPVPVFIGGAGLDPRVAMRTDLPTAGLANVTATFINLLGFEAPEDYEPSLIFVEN
Chain of ATPase family AAA domain-containing protein 5 (Homo sapiens) (Q96QE3 whole entry, looked up, the tested form may be a part): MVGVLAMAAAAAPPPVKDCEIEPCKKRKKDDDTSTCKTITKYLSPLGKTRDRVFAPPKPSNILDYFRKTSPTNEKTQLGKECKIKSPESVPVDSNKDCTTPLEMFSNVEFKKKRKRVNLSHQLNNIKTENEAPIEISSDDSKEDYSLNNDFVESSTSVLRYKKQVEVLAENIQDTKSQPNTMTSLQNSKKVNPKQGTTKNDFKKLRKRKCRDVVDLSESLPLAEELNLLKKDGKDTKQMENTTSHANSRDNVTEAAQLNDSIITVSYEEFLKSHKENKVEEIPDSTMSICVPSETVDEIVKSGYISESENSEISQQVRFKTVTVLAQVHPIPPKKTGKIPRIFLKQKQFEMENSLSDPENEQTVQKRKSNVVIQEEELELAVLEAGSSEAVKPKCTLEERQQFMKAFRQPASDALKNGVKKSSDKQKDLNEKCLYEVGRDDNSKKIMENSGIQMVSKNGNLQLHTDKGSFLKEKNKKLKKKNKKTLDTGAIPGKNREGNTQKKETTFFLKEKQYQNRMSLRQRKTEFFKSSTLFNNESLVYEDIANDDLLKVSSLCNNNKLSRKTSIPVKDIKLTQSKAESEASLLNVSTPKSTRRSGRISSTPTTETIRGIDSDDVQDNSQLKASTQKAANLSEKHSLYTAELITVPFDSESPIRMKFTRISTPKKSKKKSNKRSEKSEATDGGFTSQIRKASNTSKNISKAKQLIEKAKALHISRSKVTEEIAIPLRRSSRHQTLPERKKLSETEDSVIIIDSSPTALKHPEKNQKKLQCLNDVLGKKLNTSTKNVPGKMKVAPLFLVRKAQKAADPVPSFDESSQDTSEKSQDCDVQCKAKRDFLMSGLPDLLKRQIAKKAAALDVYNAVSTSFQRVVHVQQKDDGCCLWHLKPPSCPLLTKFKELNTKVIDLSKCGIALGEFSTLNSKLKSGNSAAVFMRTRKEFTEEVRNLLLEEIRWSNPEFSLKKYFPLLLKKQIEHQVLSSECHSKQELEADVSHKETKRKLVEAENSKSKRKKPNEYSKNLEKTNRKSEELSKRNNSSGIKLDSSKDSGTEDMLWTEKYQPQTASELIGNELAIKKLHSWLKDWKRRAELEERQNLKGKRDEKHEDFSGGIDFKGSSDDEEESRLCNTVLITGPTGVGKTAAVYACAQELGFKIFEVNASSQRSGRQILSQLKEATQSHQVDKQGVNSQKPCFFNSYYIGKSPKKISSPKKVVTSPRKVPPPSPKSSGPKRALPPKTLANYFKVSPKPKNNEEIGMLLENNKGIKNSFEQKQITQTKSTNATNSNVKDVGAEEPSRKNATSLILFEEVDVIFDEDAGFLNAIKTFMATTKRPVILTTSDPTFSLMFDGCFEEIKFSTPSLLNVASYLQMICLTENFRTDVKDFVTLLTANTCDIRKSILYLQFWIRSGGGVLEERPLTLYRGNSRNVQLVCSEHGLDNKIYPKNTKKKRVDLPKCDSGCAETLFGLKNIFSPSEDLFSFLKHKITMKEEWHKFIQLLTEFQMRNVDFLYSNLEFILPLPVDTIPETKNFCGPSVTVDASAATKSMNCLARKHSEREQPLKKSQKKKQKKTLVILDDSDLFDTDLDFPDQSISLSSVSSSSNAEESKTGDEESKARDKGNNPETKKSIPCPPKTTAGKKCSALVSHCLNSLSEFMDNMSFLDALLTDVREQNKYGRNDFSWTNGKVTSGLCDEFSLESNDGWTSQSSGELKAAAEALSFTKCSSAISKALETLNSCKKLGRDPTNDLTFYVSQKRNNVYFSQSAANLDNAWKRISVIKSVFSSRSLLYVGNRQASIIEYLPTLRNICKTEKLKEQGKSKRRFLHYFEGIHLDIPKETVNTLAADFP
Chain of Estrogen receptor (Homo sapiens) (P03372 whole entry, looked up): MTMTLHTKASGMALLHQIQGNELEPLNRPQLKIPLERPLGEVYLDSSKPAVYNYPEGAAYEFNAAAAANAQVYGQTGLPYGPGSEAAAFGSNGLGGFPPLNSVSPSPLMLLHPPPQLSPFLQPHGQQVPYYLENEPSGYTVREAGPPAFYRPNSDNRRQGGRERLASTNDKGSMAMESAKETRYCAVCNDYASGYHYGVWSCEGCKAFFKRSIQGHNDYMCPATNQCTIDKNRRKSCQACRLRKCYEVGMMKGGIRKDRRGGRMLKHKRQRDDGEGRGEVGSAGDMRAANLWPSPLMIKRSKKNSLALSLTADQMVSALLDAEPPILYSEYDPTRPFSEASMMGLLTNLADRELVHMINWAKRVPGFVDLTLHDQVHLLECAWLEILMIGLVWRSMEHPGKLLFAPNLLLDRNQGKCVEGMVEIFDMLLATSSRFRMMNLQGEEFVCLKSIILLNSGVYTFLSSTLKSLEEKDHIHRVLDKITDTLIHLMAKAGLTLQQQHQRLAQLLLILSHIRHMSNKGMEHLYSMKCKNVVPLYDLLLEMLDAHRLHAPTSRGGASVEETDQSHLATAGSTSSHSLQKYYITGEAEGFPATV
Chain of Peptidyl-prolyl cis-trans isomerase NIMA-interacting 1 (Homo sapiens) (Q13526 whole entry, looked up): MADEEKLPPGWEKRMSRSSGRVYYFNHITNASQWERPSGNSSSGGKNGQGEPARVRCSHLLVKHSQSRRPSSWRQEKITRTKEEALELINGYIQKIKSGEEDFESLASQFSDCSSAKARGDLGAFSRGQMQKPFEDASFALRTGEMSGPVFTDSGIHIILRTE
Chain of Ubiquitin carboxyl-terminal hydrolase 1 (Homo sapiens) (O94782 whole entry, looked up): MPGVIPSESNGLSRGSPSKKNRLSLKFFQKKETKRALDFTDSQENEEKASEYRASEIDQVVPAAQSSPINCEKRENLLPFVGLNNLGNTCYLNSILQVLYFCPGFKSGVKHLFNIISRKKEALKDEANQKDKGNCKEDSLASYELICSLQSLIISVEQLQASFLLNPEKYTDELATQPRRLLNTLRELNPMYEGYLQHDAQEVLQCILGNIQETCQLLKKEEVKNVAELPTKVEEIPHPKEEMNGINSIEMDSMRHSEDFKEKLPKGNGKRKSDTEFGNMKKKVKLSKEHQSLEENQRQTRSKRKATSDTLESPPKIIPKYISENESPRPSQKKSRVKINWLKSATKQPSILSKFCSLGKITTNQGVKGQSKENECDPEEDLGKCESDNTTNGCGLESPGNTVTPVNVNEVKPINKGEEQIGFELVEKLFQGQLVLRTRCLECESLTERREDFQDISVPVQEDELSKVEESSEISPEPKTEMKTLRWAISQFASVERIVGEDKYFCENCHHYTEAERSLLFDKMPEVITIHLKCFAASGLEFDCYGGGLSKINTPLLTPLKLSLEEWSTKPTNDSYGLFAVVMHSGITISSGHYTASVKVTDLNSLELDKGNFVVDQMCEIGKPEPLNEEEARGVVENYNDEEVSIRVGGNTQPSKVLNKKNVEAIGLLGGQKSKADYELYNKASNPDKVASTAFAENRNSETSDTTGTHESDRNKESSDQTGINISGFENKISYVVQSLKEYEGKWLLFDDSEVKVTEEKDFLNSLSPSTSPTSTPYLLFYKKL

SMILES | Potency [1] | Potency [2] | activation [3] | outcome [4] | outcome [5] | outcome [6] | outcome [7] | outcome [8] | Potency [9] | Potency [10] | Potency [11] | Potency [12] | viability change [12] [%] | outcome [13] | Potency [14] | outcome [15] | outcome [16] | Potency [17]
CCc1c(C)[nH]c2c1C(=O)C(CN1CCOCC1)CC2 (centres undefined) | inactive | inactive | 0.75% (inactive) | inactive | inactive | inactive | inactive | inactive | inactive | inactive | inactive | – | – | – | – | – | – | –
CC(C)COCC(CN(Cc1ccccc1)c1ccccc1)N1CCCC1 (centres undefined) | inactive | – | 0.812% (inactive) | inactive | inactive | inactive | inactive | inactive | inactive | inactive | inactive | inactive | 2.97 | inactive | – | – | – | –
CN1C[C@H](C(=O)N[C@]2(C)O[C@@]3(O)[C@@H]4CCCN4C(=O)[C@H](Cc4ccccc4)N3C2=O)C[C@@H]2c3cccc4[nH]cc(c34)C[C@H]21 | inactive | – | – | inactive | – | – | inactive | inactive | – | inactive | inactive | – | – | inactive | – | – | – | –
CN1C(=O)CC[C@H]1c1cccnc1 | inactive | – | – | inactive | – | – | inactive | inactive | inactive | inactive | inactive | inactive | 0.268 | – | – | – | – | –
C[C@]12CCC(=O)C=C1CC[C@@H]1[C@@H]2C(=O)C[C@@]2(C)[C@H]1CC[C@]2(O)C(=O)CO | inactive | – | -0.125% (inactive) | inactive | inactive | inactive | inactive | inactive | inactive | inactive | inactive | inactive | 8.98 | inactive | inactive | – | – | –
C[n+]1cc2c3c(ccc2c2ccc4cc5c(cc4c21)OCO5)OCO3 | – | – | 2.44% (inactive) | inactive | inactive | inactive | inactive | inactive | inactive | 3.55 µM (active) | 6.31 µM (active) | – | – | inactive | – | – | – | –
COc1ccc2c(c1OC)C(=O)O[C@@H]2[C@H]1c2c(cc3c(c2OC)OCO3)CCN1C | inactive | inactive | – | inactive | – | – | inactive | inactive | inactive | – | inactive | – | – | inactive | – | inactive | – | –
Nc1nc(N)c2nc(-c3ccccc3)c(N)nc2n1 | – | – | -0.0625% (inactive) | inactive | inactive | inactive | inactive | inactive | inactive | – | inactive | inactive | 5.44 | – | 35.5 µM (active) | – | inactive | 44.7 µM (active)
COc1cc(Cc2cnc(N)nc2N)cc(OC)c1OC | – | – | 0.312% (inactive) | inactive | – | inactive | inactive | inactive | inactive | inactive | inactive | inactive | 1.71 | inactive | inactive | inactive | inactive | –
COc1ccc(CN(CCN(C)C)c2ccccn2)cc1 | inactive | – | 1.25% (inactive) | inactive | inactive | inactive | inactive | inactive | inactive | inactive | – | inactive | 0.301 | – | – | inactive | – | –
O=C1NCN(c2ccccc2)C12CCN(CCCC(c1ccc(F)cc1)c1ccc(F)cc1)CC2 | inactive | 25.9 µM (active) | 0.75% (inactive) | inactive | – | inactive | inactive | inactive | – | inactive | inactive | – | – | inactive | – | – | – | –
CC(=O)OC(C)C[N+](C)(C)C (centres undefined) | inactive | inactive | – | inactive | – | inactive | inactive | inactive | inactive | inactive | inactive | inactive | 2.56 | inactive | – | – | – | –
